# Many of the other results were omitted from the sample, so the strongest signals are more common in it than they were.
# Assays:
# Experiment in all cases: glycan array binding signal (z-score within array); higher = stronger binding
# Conditions in all cases: glycan notation: IUPAC condensed, linker removed
# [1] = molecular target: Neu5Ac(a2-6)Gal(b1-4)GlcNAc(b1-2)Man(a1-6)Man(b1-4)GlcNAc(b1-4)GlcNAc
# Method in brief: (§1)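 Glycan array data came from 3228 arrays in the Consortium for Functional Glycomics database, and only arrays with an available protein sequence were kept. Glycan names were put into IUPAC-condensed notation, and columns mapping to the same glycan were averaged. The binding signal is a within-array Z-score, averaged across arrays of one protein sequence run at different concentrations or buffers and across linkers. A negative Z-score can be read as non-binding.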
# [2] = molecular target: Neu5Ac9Ac(a2-3)Gal(b1-3)GlcNAc
# Method in brief: as §1
# [3] = molecular target: Neu5Gc(a2-3)Gal(b1-3)[Fuc(a1-4)]GlcNAc
# Method in brief: as §1
# [4] = molecular target: Neu5Gc(a2-6)Gal(b1-4)GlcNAc
# Method in brief: as §1
binder,measurement,setting,value
"PEB1 (Campylobacter jejuni), Q0P9X8 (protein) MVFRKSLLKLAVFALGACVAFSNANAAEGKLESIKSKGQLIVGVKNDVPHYALLDQATGEIKGFEVDVAKLLAKSILGDDKKIKLVAVNAKTRGPLLDNGSVDAVIATFTITPERKRIYNFSEPYYQDAIGLLVLKEKKYKSLADMKGANIGVAQAATTKKAIGEAAKKIGIDVKFSEFPDYPSIKAALDAKRVDAFSVDKSILLGYVDDKSEILPDSFEPQSYGIVTKKDDPAFAKYVDDFVKEHKNEIDALAKKWGL",glycan array binding signal (z-score),[1],1.09
same,glycan array binding signal (z-score),[2],-0.504
same,glycan array binding signal (z-score),[3],-0.646
same,glycan array binding signal (z-score),[4],0.988

# — the supplement of paper PMC8728848
